PubChem BioAssay (Tox21)
Results filed as inconclusive are left out. Calls of active or inactive are those of the source. Unless noted, calls follow the shape of the dose curve; as a rule, active = well fitted curve in the direction sought with a large enough effect in the repeat runs; inconclusive = weak or mixed curves; inactive = no such curve, though single readings can be large; an effect the other way counts as inactive or inconclusive.

Columns and labels:
[1] = qHTS assay for small molecule agonists of the p53 signaling pathway - cell viability (AID 651633; calls by dose curve;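 also: p53RE-bla HCT reporter cells with a stable beta-lactamase p53 reporter; series mostly up to about 83 µM; nearly all actives have a fitted effect of over 30% in size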)
Outline: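 p53RE-bla cells, seeded at 4,000 per well and rested 5 h at 37 C/5% CO2, received compounds in DMSO for 16 h at 37 C. CellTiter-Glo was then added, and luminescence was read after 30 min at room temperature to gauge cytotoxicity.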

[2] = qHTS assay for small molecules that induce genotoxicity in human embryonic kidney cells expressing luciferase-tagged ATAD5 - cell viability (AID 651634; calls by dose curve; also: nearly all actives have a fitted effect of over 25% in size)
Outline: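 Viability read: CellTiter-Fluor fluorescence, 30 min at 37C. Cells: HEK293T, luciferase-tagged ATAD5. Exposure: 15.5 hr, 37C, 5% CO2, compound or DMSO vehicle.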

[3] = qHTS assay for small molecule disruptors of the mitochondrial membrane potential - cell viability (AID 720634; calls by dose curve;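 also: human HepG2 liver cancer cells; series mostly up to about 83 µM; nearly all actives have a fitted effect of over 20% in size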)
Outline: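 HepG2, 1 hr compound, 37 C. ATP luminescence via CellTiter-Glo, 30 min RT, same well as m-MPI.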

[4] = qHTS assay for small molecule disruptors of the mitochondrial membrane potential (AID 720635)
Outline: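 HepG2 cells (2,000/well) attached overnight at 37C, then took compound for 1 hr at 37C, 5% CO2. Mito-MPS dye was added for 30 min; fluorescence was read at 490/535 nm (monomers) and 540/590 nm (aggregates).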

[5] = qHTS assay to test for compound auto fluorescence at 590 nm (red) in HepG2 cells (AID 720674)
Outline: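 Compound auto-fluorescence is scored relative to Rose Bengal sodium, measured at 540/590 nm in live HepG2 cultures after 1 hr compound contact (37 C, 5% CO2).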

[6] = qHTS assay to test for compound auto fluorescence at 535 nm (green) in HepG2 cells (AID 720675)
[7] = qHTS assay to test for compound auto fluorescence at 460 nm (blue) in HEK293 cells (AID 720678)
Outline: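 HEK293 cells (2,000 per well, medium with 10% dialyzed FBS) attached for 4-5 hr at 37C, then received compound and stood overnight at 37C, 5% CO2. Blue fluorescence was read at Ex/Em 405/460 nm and expressed relative to triamterene.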

[8] = qHTS assay to test for compound auto fluorescence at 590 nm (red) in HEK293 cells (AID 720679)
Outline: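 HEK293 cells (2,000/well, medium with 10% dialyzed FBS) attached for 4-5 hr at 37C, received 23 nL compound and were incubated overnight at 37C, 5% CO2. Red fluorescence was then read at 540/590nm Ex/Em, referenced to Rose Bengal sodium.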

[9] = qHTS assay to test for compound auto fluorescence at 535 nm (green) in HEK293 cells (AID 720680)
[10] = qHTS assay to test for compound auto fluorescence at 535 nm (green) in HEK293 cell free culture (AID 720682)
Outline: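 Green-channel intensity (Ex/Em 485/535 nm) was recorded from compound-treated wells containing only DMEM with 10% FBS. Fluorescein provided the equivalency standard.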

[11] = qHTS assay to test for compound auto fluorescence at 590 nm (red) in HEK293 cell free culture (AID 720683)
Outline: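 Tox21 10K library compounds were pinned into cell-free DMEM with 10% FBS and fluorescence was read at excitation 540 nm. Activity is expressed as Rose Bengal sodium equivalency.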

[12] = qHTS assay to test for compound auto fluorescence at 590 nm (red) in HepG2 cell free culture (AID 720684)
Outline: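 Red fluorescence (540 nm excitation, 590 nm emission) was measured after compound transfer into cell-free MEM supplemented with 10% FBS. Values are equivalencies against Rose Bengal sodium.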

[13] = qHTS assay to test for compound auto fluorescence at 460 nm (blue) in HepG2 cell free culture (AID 720685)
Outline: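 Compound (23 nL) or DMSO pinned into cell-free MEM with 10% FBS; blue fluorescence read at 405/460 nm excitation/emission, expressed as auto-fluorescence equivalency to triamterene.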

[14] = qHTS assay to test for compound auto fluorescence at 535 nm (green) in HepG2 cell free culture (AID 720686)
[15] = qHTS assay to test for compound auto fluorescence at 460 nm (blue) in HepG2 cells (AID 720687)
Outline: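 Cells (2,000/well in MEM with 10% FBS) attached overnight at 37 C, then were exposed to compound or DMSO for 1 hr at 37 C, 5% CO2. Fluorescence read at Ex/Em 405/460 nm, expressed as triamterene-equivalent signal.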

[16] = biological target: Glucocorticoid receptor (Homo sapiens) (UniProt P04150); assay: qHTS assay to identify small molecule agonists of the glucocorticoid receptor (GR) signaling pathway (AID 720691; active = well fitted activation curve with a large enough effect in the signal ratio in the repeat runs, not every such curve was filed as active; the % refers to the signal ratio; also: potency is read from the fitted curve at half-maximal effect)
Outline: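 qHTS in GR-bla HeLa cells: 4 h settling at 37 C/5% CO2, 18 h compound incubation at 37 C, 2 h LiveBLAzer B/G FRET substrate at room temperature, fluorescence intensity measured.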

[17] = qHTS assay for small molecules that induce genotoxicity in human embryonic kidney cells expressing luciferase-tagged ATAD5 (AID 651632); also: nearly all actives have a fitted effect of over 15% in size
Outline: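 Luminescent reporter readout, HEK293T ATAD5-luc line: 16 hr drug exposure (37C, 5% CO2) followed by Amplite, 30 min RT.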

[18] = qHTS assay to test for compound auto fluorescence at 460 nm (blue) in HEK293 cell free culture (AID 720681)
Outline: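 Test compounds were pinned into cell-free culture medium (DMEM with 10% FBS) and fluorescence was read directly at Ex/Em 405/460 nm. Signals were expressed as fluorescence equivalents of triamterene, with DMSO vehicle as control.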

[19] = biological target: Glucocorticoid receptor (Homo sapiens) (UniProt P04150); assay: qHTS assay to identify small molecule antagonists of the glucocorticoid receptor (GR) signaling pathway (AID 720692; active = well fitted inhibition curve with a large enough effect in the signal ratio in the repeat runs, not every such curve was filed as active; the % refers to the signal ratio)
Outline: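 Inhibition of glucocorticoid signalling is measured in HeLa cells with a GRE-controlled beta-lactamase reporter; cells are co-treated with compound and 5 nM dexamethasone (final) for 18 h before FRET substrate readout.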

Measured: Potency

Glucocorticoid receptor (Homo sapiens), sequence (P04150 whole entry, looked up): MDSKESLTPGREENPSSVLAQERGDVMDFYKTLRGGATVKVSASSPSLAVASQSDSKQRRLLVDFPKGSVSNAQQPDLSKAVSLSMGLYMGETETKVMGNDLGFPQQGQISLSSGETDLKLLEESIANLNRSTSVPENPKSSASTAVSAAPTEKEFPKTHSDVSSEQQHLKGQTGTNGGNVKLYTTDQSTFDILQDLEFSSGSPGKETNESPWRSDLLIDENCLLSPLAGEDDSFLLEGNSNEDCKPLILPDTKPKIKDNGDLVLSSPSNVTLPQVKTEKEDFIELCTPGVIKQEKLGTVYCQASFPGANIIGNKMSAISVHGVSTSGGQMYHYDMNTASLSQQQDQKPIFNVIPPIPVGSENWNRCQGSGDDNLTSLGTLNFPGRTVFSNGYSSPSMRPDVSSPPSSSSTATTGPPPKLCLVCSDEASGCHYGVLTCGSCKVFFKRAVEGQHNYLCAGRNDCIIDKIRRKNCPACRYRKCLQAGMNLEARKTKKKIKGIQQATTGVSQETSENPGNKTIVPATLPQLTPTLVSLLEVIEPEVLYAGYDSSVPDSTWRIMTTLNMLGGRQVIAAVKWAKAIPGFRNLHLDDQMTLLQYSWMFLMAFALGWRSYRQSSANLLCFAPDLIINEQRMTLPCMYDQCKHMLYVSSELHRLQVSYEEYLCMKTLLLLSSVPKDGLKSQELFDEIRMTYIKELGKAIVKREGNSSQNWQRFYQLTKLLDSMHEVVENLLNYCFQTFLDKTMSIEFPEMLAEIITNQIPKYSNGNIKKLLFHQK

COP(=O)(O)OP(=O)(O)OC
not listed: [17] | [18] | [19]
inactive: all other assays above

Cc1c(Cl)cccc1Cl
not listed: [4] | [15] | [17] | [18] | [19]
inactive: all other assays above

CC(=O)Nc1ccc(OC(=O)c2ccccc2OC(C)=O)cc1
not listed: [1] | [4] | [15] | [19]
inactive: all other assays above

CC(C)Cn1cnc2c1c(=O)n(C)c(=O)n2C
not listed: [15] | [17] | [19]
inactive: all other assays above

CC(C)OC(=O)CCC(=O)OC(C)C
not listed: [4] | [15] | [17]
inactive: all other assays above

Cc1c(C(=O)c2c[nH]n(C)c2=O)ccc(S(C)(=O)=O)c1C1=NOCC1
not listed: [4] | [18] | [19]
inactive: all other assays above

COc1ccc(CCO)cc1
not listed: [4] | [17] | [19]
inactive: all other assays above

CN(C)CCOC(=O)C(c1ccccc1)C1(O)CCCC1 (stereo not given)
not listed: [1] | [15]
inactive: all other assays above

C=Cc1ccc(C(C)(C)C)cc1
not listed: [4] | [15] | [16] | [18] | [19]
inactive: all other assays above

O=C=NCC1CCCC(CN=C=O)C1 (stereo not given)
not listed: [4] | [13] | [16] | [19]
inactive: all other assays above

Fc1ccccc1
not listed: [4] | [13]
inactive: all other assays above

COC(=O)c1cc(Cl)cc(Cl)c1
not listed: [1] | [4]
inactive: all other assays above

CC(C)NCC(O)c1ccc2ccccc2c1 (stereo not given)
not listed: [17]
inactive: all other assays above

Cc1ccc(C)c([N+](=O)[O-])c1
not listed: [13] | [17] | [19]
inactive: all other assays above

CC1(C)O[C@H]2CC(=O)OC[C@]23[C@H]2CC[C@@]4(C)[C@H](c5ccoc5)OC(=O)[C@H]5O[C@]54[C@]2(C)C(=O)C[C@@H]13
active: [16] 8.49 µM
not listed: [17] | [19]
inactive: all other assays above
